Where “and” joins values, the source holds several entries; their conditions need not be identical. Identical values can stand only once. ± gives the standard deviation of the averaged measurements. The full ranking holds about 2,900 compounds; the median of “IRF Lucia reporter activity, fold change vs agonist alone” is about 0.9, and the highest 2% start at about 2.8. The list comes from a sample in which the highest values are over-represented; it also holds similar structures and randomly drawn compounds.

For assay [1], the system named is RAW-Dual. The experiment in a line: IRF Lucia reporter activity, fold change vs agonist alone; higher = enhanced IRF activity. Particulars: agonist: MPLA (TLR4) […]. The essentials: (§1)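 Reporter activity is given as fold change relative to agonist-alone wells. To measure it, 50 nL of library stock was pin-tooled onto RAW-Dual macrophages (50,000 cells/well, DMEM, 384-well plates), a PRR agonist followed 1 h later, and cells stayed at 37 °C, 5% CO2. Twenty hours on, supernatant was assayed for IRF (QuantiLuc luminescence) and NF-κB (QuantiBlue, 620 nm absorbance), and wells under 70% of agonist-control IncuCyte confluency in both mask sets were marked cytotoxic.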

Assay [2] concerns RAW-Dual. Briefly: IRF Lucia reporter activity, fold change vs agonist alone; cytotoxicity flag (confluency mask): not cytotoxic; higher = enhanced IRF activity. The method, boiled down: as §1
Assay [3] deals with RAW-Dual. Briefly: IRF Lucia reporter activity, fold change vs agonist alone; cytotoxicity flag (confluency mask): cytotoxic (confluency <70% of control); higher = enhanced IRF activity. The method, boiled down: as §1
[4] abbreviates: library stock concentration (final ~1000-fold dilution): 10 mM, cytotoxicity flag (confluency mask): not cytotoxic.
The mark [5] stands for this setting: agonist: 3'3'-cGAMP (STING) 10 ug/mL.
Setting [6] is: library stock concentration (final ~1000-fold dilution): 10 mM, cytotoxicity flag (confluency mask): cytotoxic (confluency <70% of control).

Consider `Cc1cc(/C=C/C#N)cc(C)c1Nc1ccnc(Nc2ccc(C#N)cc2)n1`, for which the “IRF Lucia reporter activity” value in assay [1] (setting [4]) came to 0.64.

With `CC1CNc2c(cccc2S(=O)(=O)NC(CCCNC(=N)N)C(=O)N2CCC(C)CC2C(=O)O)C1` (centres undefined), the “IRF Lucia reporter activity” value in assay [1] (setting [4]) is 0.948.

For `CC1CNc2c(cccc2S(=O)(=O)NC(CCCNC(=N)N)C(=O)N2CCC(C)CC2C(=O)O)C1` (centres undefined) (library stock concentration (final ~1000-fold dilution): 10 mM), the “IRF Lucia reporter activity” value in assay [2] (setting [5]) was 1.01; in assay [2] (agonist: LPS (TLR4) 0.1 ug/mL), 0.919.

Take `O=C(O)c1cc(I)ccc1NC(=O)C(Cc1ccccc1)NCc1ccccc1` (centres undefined): the “IRF Lucia reporter activity” value in assay [1] (setting [4]) was 1.05.

Turning to `O=C(O)c1cc(I)ccc1NC(=O)C(Cc1ccccc1)NCc1ccccc1` (centres undefined) (library stock concentration (final ~1000-fold dilution): 10 mM), the “IRF Lucia reporter activity” value in assay [2] (setting [5]) was determined as 1.17; in assay [2] (agonist: LPS (TLR4) 0.1 ug/mL), 1.41.

As for `Nc1nc2[nH]cc(CCc3ccc(C(=O)NC(CCC(=O)O)C(=O)O)cc3)c2c(=O)[nH]1` (centres undefined) (library stock concentration (final ~1000-fold dilution): 10 mM water), the “IRF Lucia reporter activity” value in assay [2] (setting [5]) is 1.15 and 0.82; in assay [2] (agonist: LPS (TLR4) 0.1 ug/mL), 0.998 and 0.771.

On to `Nc1nc2[nH]cc(CCc3ccc(C(=O)NC(CCC(=O)O)C(=O)O)cc3)c2c(=O)[nH]1` (centres undefined), for which the “IRF Lucia reporter activity” value in assay [1] (library stock concentration (final ~1000-fold dilution): 10 mM water, cytotoxicity flag (confluency mask): not cytotoxic) stood at 1.12.

`CN1C(=O)C(Cc2c[nH]c3ccccc23)NC1=S` (centres undefined) (library stock concentration (final ~1000-fold dilution): 10 mM): the “IRF Lucia reporter activity” value in assay [2] (setting [5]) worked out at 0.553; in assay [2] (agonist: LPS (TLR4) 0.1 ug/mL), 3.04.

Consider `CC(C)CC1NC(=O)C(C(C)C)NC(=O)C2CCCN2C(=O)C(CC(=O)O)NC(=O)C(Cc2c[nH]c3ccccc23)NC1=O` (centres undefined) (library stock concentration (final ~1000-fold dilution): 10 mM), for which the “IRF Lucia reporter activity” value in assay [2] (setting [5]) came out at 1.23; in assay [2] (agonist: LPS (TLR4) 0.1 ug/mL) it was 1.01.

In the case of `CN1C(=O)NC(Cc2c[nH]c3c(Cl)cccc23)C1=O` (centres undefined) (library stock concentration (final ~1000-fold dilution): 10 mM), the “IRF Lucia reporter activity” value in assay [2] (setting [5]) worked out at 0.896; in assay [2] (agonist: LPS (TLR4) 0.1 ug/mL), 0.697.

On to `CC(=O)OCC1OC([S-])C(OC(C)=O)C(OC(C)=O)C1OC(C)=O.CCP(CC)CC.[Au+]` (centres undefined), for which the “IRF Lucia reporter activity” value in assay [1] (setting [6]) is 0.0231.

In the case of `CC(=O)OCC1OC([S-])C(OC(C)=O)C(OC(C)=O)C1OC(C)=O.CCP(CC)CC.[Au+]` (centres undefined) (library stock concentration (final ~1000-fold dilution): 10 mM), the “IRF Lucia reporter activity” value amounted to 0.0169 in assay [3] (setting [5]) and 0.0188 in assay [3] (agonist: LPS (TLR4) 0.1 ug/mL).

Consider `CC(=O)OC1CC/C(C)=C/CC/C(C)=C/CC2(C(C)C)CCC1(C)O2` (centres undefined) (library stock concentration (final ~1000-fold dilution): 10 mM), for which the “IRF Lucia reporter activity” value came to 0.818 ± 0.25 in assay [2] (setting [5]) and 0.744 ± 0.15 in assay [2] (agonist: LPS (TLR4) 0.1 ug/mL).

As for `O=C(/C=C/c1ccc(O)c(O)c1)O[C@@H]1C[C@@](O)(C(=O)O)C[C@@H](O)[C@@H]1O` (library stock concentration (final ~1000-fold dilution): 10 mM), the “IRF Lucia reporter activity” value in assay [2] (setting [5]) is 1.02; in assay [2] (agonist: LPS (TLR4) 0.1 ug/mL) it was 1.23.

`CS(=O)(=O)O.Cc1c(O)cccc1C(=O)NC(CSc1ccccc1)C(O)CN1CC2CCCCC2CC1C(=O)NC(C)(C)C` (centres undefined): in assay [1] (setting [4]), the “IRF Lucia reporter activity” value came out at 2.24.

With `CC(C)(C)NC(=O)C1CN(Cc2cccnc2)CCN1CC(O)CC(Cc1ccccc1)C(=O)NC1c2ccccc2CC1O.O=S(=O)(O)O` (centres undefined) (library stock concentration (final ~1000-fold dilution): 10 mM), the figures for the “IRF Lucia reporter activity” value in assay [2] (setting [5]) and in assay [2] (agonist: LPS (TLR4) 0.1 ug/mL) were 1.1 and 0.77, respectively.

Turning to `CS(=O)(=O)O.Cc1c(O)cccc1C(=O)NC(CSc1ccccc1)C(O)CN1CC2CCCCC2CC1C(=O)NC(C)(C)C` (centres undefined) (library stock concentration (final ~1000-fold dilution): 10 mM), the “IRF Lucia reporter activity” value was determined as 0.918 in assay [2] (setting [5]) and 3.62 in assay [2] (agonist: LPS (TLR4) 0.1 ug/mL).

Regarding `CC(C)c1nc(CN(C)C(=O)NC(C(=O)NC(Cc2ccccc2)CC(O)C(Cc2ccccc2)NC(=O)OCc2cncs2)C(C)C)cs1` (centres undefined) (library stock concentration (final ~1000-fold dilution): 10 mM), the “IRF Lucia reporter activity” value in assay [2] (setting [5]) stood at 0.757; in assay [2] (agonist: LPS (TLR4) 0.1 ug/mL), 1.34.

Take `CC(C)c1nc(CN(C)C(=O)NC(C(=O)NC(Cc2ccccc2)CC(O)C(Cc2ccccc2)NC(=O)OCc2cncs2)C(C)C)cs1` (centres undefined): the “IRF Lucia reporter activity” value in assay [1] (setting [4]) was 1.07.

As to `Cc1cc(C(=O)NC(C)(C)C)cc(C#Cc2ccc3c4c(oc3c2)C(C)(C)c2cc(NS(C)(=O)=O)ccc2C4=O)n1` (library stock concentration (final ~1000-fold dilution): 10 mM), the “IRF Lucia reporter activity” value in assay [2] (setting [5]) was 0.196; in assay [2] (agonist: LPS (TLR4) 0.1 ug/mL), 0.504.

For `CCC1(O)CC2CN(CCc3c([nH]c4ccccc34)C(C(=O)OC)(c3cc4c(cc3OC)N(C)C3C(O)(C(=O)OC)C(OC(C)=O)C5(CC)C=CCN6CCC43C65)C2)C1.O=S(=O)(O)O` (centres undefined) (library stock concentration (final ~1000-fold dilution): 10 mM), the “IRF Lucia reporter activity” value in assay [3] (setting [5]) amounted to 0.226; in assay [3] (agonist: LPS (TLR4) 0.1 ug/mL), 2.16.

Take `CCC1=CC2CN(C1)Cc1c([nH]c3ccccc13)C(C(=O)OC)(c1cc3c(cc1OC)N(C)C1C(O)(C(=O)OC)C(OC(C)=O)C4(CC)C=CCN5CCC31C54)C2` (centres undefined): the “IRF Lucia reporter activity” value in assay [1] (setting [6]) came to 2.68.

For `CCC1(O)CC2CN(CCc3c([nH]c4ccccc34)C(C(=O)OC)(c3cc4c(cc3OC)N(C=O)C3C(O)(C(=O)OC)C(OC(C)=O)C5(CC)C=CCN6CCC43C65)C2)C1.O=S(=O)(O)O` (centres undefined) (library stock concentration (final ~1000-fold dilution): 10 mM), the “IRF Lucia reporter activity” value in assay [2] (setting [5]) was 0.107; in assay [2] (agonist: LPS (TLR4) 0.1 ug/mL), 2.02.

Consider `CCC1(O)CC2CN(CCc3c([nH]c4ccccc34)C(C(=O)OC)(c3cc4c(cc3OC)N(C)C3C(O)(C(=O)OC)C(OC(C)=O)C5(CC)C=CCN6CCC43C65)C2)C1.O=S(=O)(O)O` (centres undefined), for which, in assay [1] (setting [6]), the “IRF Lucia reporter activity” value stood at 2.07.

As for `CCC1(O)CC2CN(CCc3c([nH]c4ccccc34)C(C(=O)OC)(c3cc4c(cc3OC)N(C=O)C3C(O)(C(=O)OC)C(OC(C)=O)C5(CC)C=CCN6CCC43C65)C2)C1.O=S(=O)(O)O` (centres undefined), the “IRF Lucia reporter activity” value in assay [1] (setting [4]) worked out at 1.06.

`CCC1=CC2CN(C1)Cc1c([nH]c3ccccc13)C(C(=O)OC)(c1cc3c(cc1OC)N(C)C1C(O)(C(=O)OC)C(OC(C)=O)C4(CC)C=CCN5CCC31C54)C2` (centres undefined) (library stock concentration (final ~1000-fold dilution): 10 mM): the “IRF Lucia reporter activity” value in assay [3] (setting [5]) came out at 0.371; in assay [3] (agonist: LPS (TLR4) 0.1 ug/mL), 2.95.

Consider `CCCCS(=O)(=O)NC(Cc1ccc(OCCCCC2CCNCC2)cc1)C(=O)O.Cl.O` (centres undefined) (library stock concentration (final ~1000-fold dilution): 10 mM), for which the “IRF Lucia reporter activity” value in assay [2] (setting [5]) is 0.894; in assay [2] (agonist: LPS (TLR4) 0.1 ug/mL), 1.35.

Values taken from the supplement of paper PMC10037445.
